# Pol beta inh = DNA polymerase beta (human) inhibition. Potency, µM (highest dose often 114 µM), inactives show top-dose activity change, negative = inhibition, actives largely listed as inhibitors. Pol beta primer extension/strand displacement, fluorescence kinetic. actives 1.3% (n = 340,000). P06746; note: % is set by controls: 0 for no effect and ±100 for the full control effect
#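 Enzyme-only controls used 10 nM Pol beta; buffer lacking enzyme served as negative control. Compound preincubated 15 min, then 50 nM substrate added; 0 and 10 min reads at room temperature.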
# POLH inh = blocks human DNA polymerase eta activity; Potency, µM (highest dose often 114 µM), for inactives: top-dose activity change, negative = inhibition, hits mostly inhibitors; Q9Y253; actives 1.2% (n = 390,000); recombinant Pol eta, fluorescent DNA replication assay; AID 588591; note: % is set by controls: 0 for no effect and ±100 for the full control effect
#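 Pol eta (10 nM) was preincubated with compounds for 15 min at room temperature, after which fluorescent replication substrate (50 nM final) was added to start the reaction. Fluorescence was read kinetically at 0 and 10 min.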
# POLI inh = blocks human DNA polymerase iota activity. Q9UNA4. Pol iota fluorescent replication assay, 10 min. Potency, µM (series often up to 115 µM), inactives show at the highest dose activity, negative = inhibition, most hits filed as inhibitors. actives 1% (n = 390,000)
#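 Pol iota at 10 nM preincubated 15 min with compounds at room temperature; reaction started with fluorescent substrate, 50 nM final. Fluorescence read kinetically at 0 and 10 min; buffer-only wells as negative control.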
# Pol kappa inh = DNA polymerase kappa (human) inhibition; Q9UBT6; purified Pol kappa, fluorescent DNA synthesis assay, 10 min; Potency, µM (highest dose often 107 µM), for inactives: at the highest dose activity, negative = inhibition, most hits filed as inhibitors; actives 0.53% (n = 400,000); AID 588579; note: % is set by controls: 0 for no effect and ±100 for the full control effect
#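 Activity was followed as the change in fluorescence between reads at 0 and 10 min after starting the reaction with 50 nM substrate. Beforehand, 10 nM polymerase had been preincubated with compound for 15 min at room temperature.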
# TDP1 block = TDP1 (human) enzyme inhibition | recombinant TDP1, AlphaScreen DNA substrate cleavage | Potency, µM (doses to about 130 µM), inactives show at the top dose activity change, negative = inhibition, actives largely listed as inhibitors | actives 0.28% (n = 350,000) | AID 485290; note: % is set by controls: 0 for no effect and ±100 for the full control effect; nearly all actives have a fitted effect of over 40% in size
# Target sequence (Q9NUW8 whole entry, looked up): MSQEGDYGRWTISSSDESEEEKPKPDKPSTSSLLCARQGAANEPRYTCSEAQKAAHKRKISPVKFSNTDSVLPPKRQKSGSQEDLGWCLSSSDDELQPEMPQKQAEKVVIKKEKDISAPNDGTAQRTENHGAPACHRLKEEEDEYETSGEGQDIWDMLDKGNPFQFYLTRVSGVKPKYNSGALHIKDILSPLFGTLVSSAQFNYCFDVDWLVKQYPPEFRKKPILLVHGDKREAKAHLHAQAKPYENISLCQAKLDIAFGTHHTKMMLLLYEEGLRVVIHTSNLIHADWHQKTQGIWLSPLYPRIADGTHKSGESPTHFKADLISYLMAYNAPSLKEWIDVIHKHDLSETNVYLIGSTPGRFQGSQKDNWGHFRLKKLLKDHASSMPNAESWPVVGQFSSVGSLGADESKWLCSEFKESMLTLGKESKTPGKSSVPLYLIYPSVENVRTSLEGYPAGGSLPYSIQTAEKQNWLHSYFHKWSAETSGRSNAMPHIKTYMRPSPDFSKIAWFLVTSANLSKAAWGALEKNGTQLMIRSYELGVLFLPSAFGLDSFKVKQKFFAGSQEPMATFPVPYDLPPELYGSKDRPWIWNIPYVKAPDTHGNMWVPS
#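 Tdp1 1 nM final; 15 min RT w/ cpd; substrate 15 nM, 5 min; beads 10 ug/ml, 10 min; AlphaScreen read. Neg ctrl: no enzyme.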
# FEN1 inh-1 = blocks human flap endonuclease 1; actives 0.35% (n = 390,000); P39748; Potency, µM (top dose mostly 114 µM), without a hit: at the highest dose activity change, negative = inhibition, actives largely listed as inhibitors; Recombinant FEN1 flap cleavage, fluorescence, 15 min; note: % is set by controls: 0 for no effect and ±100 for the full control effect; nearly all actives have a fitted effect of over 65% in size
#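 Nuclease activity of 10 nM FEN1 was measured after 15 min of room-temperature exposure to titrated compounds, by adding 50 nM flap substrate and reading plates at 0 and 15 min.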
# FEN1 inh-2 = confirmation of human FEN1 inhibitors. shares compounds with FEN1 inh-1. FEN1 flap cleavage, TAMRA/BHQ2 fluorogenic DNA substrate. Potency, µM, most hits filed as inhibitors. actives 79% (n = 880); note: nearly all actives have a fitted effect of over 60% in size
# * marks the source's active call; other numbers are inactive results; ? = inconclusive; . = not tested or not shown; [ ] = dose if it differs, or a comment. In the library only some 2.4% were active in any assay of this set; here they are far more common. Calls come from the whole dose curve; as a rule, active = well fitted curve in the direction sought with a large enough effect; inconclusive = small, poorly fitted or top-dose-only effect, or another doubt; inactive = no such curve, though single readings can be large; an effect the other way counts as inactive or inconclusive. Potency is the fitted concentration of half-maximal effect.
SMILES,Pol beta inh,POLH inh,POLI inh,Pol kappa inh,TDP1 block,FEN1 inh-1,FEN1 inh-2
OC1CCCN(Cc2ccc3ccc4cccc5ccc2c3c45)C1 (stereo not given),40µM*,-11%,?,-14%,6%,56µM*,43*
O=c1c2ccccc2nc(N/N=C/c2ccc(O)cc2)n1O,6%,-14%,-6%,0%,-9%,25µM*,30*
O=C(O)c1ccc(-c2ccc(/C=N/Nc3ccc([N+](=O)[O-])cc3)o2)cc1,?,50µM*,-18%,-21%,1%,-19%,85*
O=C1CCC[C@@H]2[C@@H](Cc3ccccc3)[C@@H](Nc3ccccc3)C[C@@H]3CCN1[C@@H]32,.,.,-5%,13%,.,-8%,.
COc1ccc(C(=O)CCC(=O)Nc2ccc(OC)c(Cl)c2)cc1,?,0%,10%,-11%[60.1 µM],7%,-4%,.
COc1ccc(Br)cc1/C=C/C(=O)Nc1ccc2ccccc2c1,18%,-22%,24%,-1%,5%,5%,.
COc1ccc2cc(CNCCOCCOCCNCc3ccc4cc(OC)ccc4c3)ccc2c1,.,-29%,8%,-17%,.,40µM*,38*
O=C(COC(=O)c1ccc([N+](=O)[O-])o1)Nc1cccc(S(=O)(=O)N2CCOCC2)c1,11%,-15%,119%,-9%,6%,28µM*,19*
Nc1c2c(=O)oc(-c3ccccc3)cc2nn1-c1ccccc1,17%,-6%,-1%,-8%,1%,-23%,.
CC1Sc2ccc(S(=O)(=O)N3CCC(C(=O)Nc4ccc(Cl)cc4)CC3)cc2NC1=O (stereo not given),?,?,?,?,1%,?,48*
Nc1nccc(/C=C/c2c(F)cccc2Cl)n1,1%,-15%,69%,-1%,3%,11%,.
COc1ccc(-c2cc3ccccc3oc2=O)cc1NC(=O)c1ccc([N+](=O)[O-])o1,?,?,-4%,-11%,-5%,7%,.
NC(C(=O)O)c1cc(O)cc(O)c1 (stereo not given),.,.,.,10%[19.4 µM],-9%,.,.
Cc1nc([N+](=O)[O-])cn1CC(O)c1ccc2c(c1)OCCCO2 (stereo not given),.,.,-14%,6%,.,-5%,.
Cc1cc(/C=C2\Sc3ccccc3N2C)cc(C)[n+]1CC1CCCO1 (stereo not given),?,-18%,29%,?,0%,50µM*,34*
CCN1CCCC1CNC(=O)c1ccc2c(c1)NC(=O)/C(=C\c1ccc(OC)c(OC)c1)S2 (stereo not given),?,?,-11%,-13%,3%,?,38*
CCN(CC)CCCNC(=O)c1cc2c(Cl)nc3ccccc3c2s1,-22%,-5%,-9%,12%,-1%,45µM*,67*
NC(N)=Nc1nc(-c2ccccc2)c2cc(F)ccc2n1,?,-3%,20%,-18%,9%,79µM*,54*
Cc1ccccc1Nc1ncnc2c1c(-c1ccccc1)cn2-c1ccc(F)cc1,1%,-5%,10%,-11%[60.1 µM],0%,8%,.
Cc1ccc(-c2nc(C(=O)NCCCN(C)C)cc3c2[nH]c2ccccc23)cc1,?,-3%,?,-9%,.,?,38*
COC(=O)c1ccccc1NC(=O)Cn1cnc2sc(C)c(S(=O)(=O)N3CCC(C)CC3)c2c1=O,0%,-7%,-16%,6%,9%,-21%,.
Cc1ccc(Cl)cc1Nc1nn2c(=O)c3ccc(C(=O)NC4CCCCC4)cc3nc2s1,-2%,12%,16%,5%,3%,-1%,.
COc1cccc(N2C(=O)c3ccccc3C2=O)n1,.,.,.,.,0%,.,.
Cc1cccc(NC(=O)COC(=O)c2ccc([N+](=O)[O-])o2)c1C,-3%,-1%,11%,-25%,-2%,?,21*
O=C(NC1CCCc2ccccc21)c1cnn2c1NC(=C1CC1)C=C2C(F)F (stereo not given),.,.,-4%,-16%,.,-5%,.
SMILES,Pol beta inh,POLH inh,POLI inh,Pol kappa inh,TDP1 block,FEN1 inh-1,FEN1 inh-2
Cc1c2c(cc3c1[nH]c1ccccc13)C=NCC2,.,-24%,34%,9%,.,50µM*,38*
CCCCCCCCCC[n+]1cccc2c3ccccc3ccc21,16%,-25%,3%,4%,6%,3%,.
CCOc1ccc2nc(NC3=NC(C)(C)C=C(C)N3)nc(C)c2c1,27%,-6%,13%,7%,3%,40µM*,17*
CC(=O)c1ccc(NC(=O)CSc2nc(=O)n(Cc3ccccn3)c3c2CCC3)cc1,18%,-12%,14%,-5%[60.1 µM],-3%,-13%,.
Cc1cc(C)cc(N=Cc2ccc([N+](=O)[O-])s2)c1,?,32µM*,79µM*,-19%,0%,?,5.4*
O=C(/C=C/c1ccoc1)c1ccccc1O,-25%,-18%,13%,-28%,2%,0%,.
CCCc1nc2sc3ccccc3c(=O)c2c(=O)n1Cc1ccc(OC)cc1,23%,-8%,?,-14%,4%,7%,.
O=c1[nH]c2cnn(-c3ccccc3)c2c(=O)n1O,.,?,6%,2%,.,0.5µM*,21*
O=C1Oc2ccccc2C(=O)C1C(CC(O)c1ccc(-c2ccc(Br)cc2)cc1)c1ccccc1 (stereo not given),.,.,.,-2%[19.4 µM],.,.,.
COc1ccc(NC(=O)COC(=O)c2ccc([N+](=O)[O-])o2)cc1Cl,5%,-4%,-2%,-12%,5%,?,21*
CC1=NOC(=O)/C1=C/c1ccc(-c2ccc(Cl)cc2)o1,?,.,.,.,-1%,.,.
CN(Cc1cccs1)c1ncnc2ccc(-c3ccc4cnn(C)c4c3)cc12,.,.,.,.,.,.,34*
NNc1ccc(Cl)c(C(=O)O)c1,?,-14%,1%,1%,7%,-3%,.
O=C1C=C(Nc2ccc(O)cc2)CC(c2ccco2)C1 (stereo not given),-21%,?,-5%,-3%,3%,9%,.
CCOc1ccc(CNC(=O)C2CCN(c3nnc(C)c4c(C)n(-c5ccc(C)cc5)nc34)CC2)cc1,7.9µM*,?,?,-37%,?,?,?
CC(C)CNc1ncnc2nc[nH]c12,.,.,-10%,-2%,.,-1%,.
CCN(CC)CCCNc1nc2ccccc2c2nc(-c3ccncc3)nn12,35µM*,20%,?,?,.,45µM*,21*

# Screens as filed in PubChem BioAssay.
